Screening data (PubChem BioAssay)
This is one part of a sample in which hits are shown more often than they occur.
Anesthetic bind – candidate novel general anesthetic via apoferritin binding; P02791; apoferritin/1-aminoanthracene competitive binding, fluorescence; Potency, µM (top dose mostly 77.5 µM), hits mostly inhibitors; 350,000 tested, 0.074% active; also: nearly all actives have a fitted effect of over 20% in size
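Probe: 1-aminoanthracene (50% saturated, PBS). Protein: horse-spleen apoferritin, 10 uM. Incubation: 10 min, room temperature. Detection: 380 nm excitation, 535 nm emission. Analysis: normalized response, four-parameter Hill.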
CBFb RUNX1 block – CBF-beta/RUNX1 interaction disruption; Q01196+Q13951; AID 1477; 230,000 tested, under 10 active; Potency, µM (series often up to 59.8 µM), usual class: inhibitors; AlphaScreen CBFb-His/RUNX1-biotin binding, biochemical
Target sequence (Q01196 whole entry, looked up): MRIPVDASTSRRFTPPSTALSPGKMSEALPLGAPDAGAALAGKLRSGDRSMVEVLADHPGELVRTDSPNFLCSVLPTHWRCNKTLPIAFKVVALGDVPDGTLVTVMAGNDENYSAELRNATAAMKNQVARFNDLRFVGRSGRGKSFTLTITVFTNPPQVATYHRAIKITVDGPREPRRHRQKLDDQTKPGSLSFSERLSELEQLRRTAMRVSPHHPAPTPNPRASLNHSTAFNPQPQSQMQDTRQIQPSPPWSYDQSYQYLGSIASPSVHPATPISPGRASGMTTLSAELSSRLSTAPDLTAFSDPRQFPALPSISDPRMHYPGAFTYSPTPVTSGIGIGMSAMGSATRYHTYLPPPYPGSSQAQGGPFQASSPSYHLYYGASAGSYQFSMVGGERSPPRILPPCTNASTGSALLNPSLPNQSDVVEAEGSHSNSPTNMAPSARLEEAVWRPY
Target sequence (Q13951 whole entry, looked up): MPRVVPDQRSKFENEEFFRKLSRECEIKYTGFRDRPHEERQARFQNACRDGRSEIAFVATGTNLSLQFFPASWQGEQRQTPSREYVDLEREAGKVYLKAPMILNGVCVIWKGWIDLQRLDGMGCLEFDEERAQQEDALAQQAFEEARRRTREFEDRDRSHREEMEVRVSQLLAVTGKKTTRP
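CBF-beta (His) and RUNX1 (biotin), 30 nM each; 20 min preassociation; + compound, 15 min; + beads 50 ng each (Ni, streptavidin), 90 min; RT; AlphaScreen read.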
N370S GC mod – inhibits or activates N370S mutant glucocerebrosidase. AID 2101. P04062. Potency, µM (series often up to 59.4 µM), actives largely listed as inhibitors. 330,000 tested, 0.092% active. N370S GC spleen homogenate, 4MU-glucoside fluorescence
Integrin act MD – activates integrin-mediated alleviation for muscular dystrophy. alpha7betagal myoblasts, beta-gal FDG fluorescence, 48 h. Potency, µM (doses to about 38.3 µM), hits mostly activators. 350,000 tested, 0.064% active; also: nearly all actives have a fitted effect of over 60% in size
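alpha7betagal+/- myoblasts (passage 13, 250/well) treated 48 h at 37C with compounds at 1:260 dilution of DMSO stock. Lysed, then beta-galactosidase activity read as FDG fluorescence (ex 480/em 540) after 30 min, with pre-read for autofluorescence.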
GRP78 ERSR act – inducers of ER stress response in human glioma cells | U87-MG GRP78 promoter luciferase reporter, 16 h | AID 602332 | 420,000 tested, 0.02% active | Potency, µM, usual class: activators; also: series mostly up to about 76 µM; nearly all actives have a fitted effect of over 35% in size
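ERSR induction read as luciferase luminescence (Bright-Glo, 10 min at room temperature) in stably transfected human U87-MG glioma cells exposed to compounds for 16 h, using GRP78 as sensor.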
ClpP mod – qHTS Assay for Activators of ClpP; ATP-dependent Clp protease proteolytic subunit (Bacillus subtilis (strain 168)), P80244; purified B. subtilis ClpP, FRET peptide cleavage, 20 min; Potency, µM (top dose mostly 57.5 µM); 340,000 tested, 1.9% active; active = well fitted falling curve with a large enough effect; inconclusive = small, poorly fitted or top-dose-only effect; inactive = no such curve, though single readings can be large or run the other way; also: the source files actives as falling curves though it sought activators and does not explain the sign; nearly all actives have a fitted effect of over 65% in size
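Buffer: 100 mM Tris/HCl pH8, 100 mM KCl, 0.05% low protease BSA, 2.5% glycerol, 0.01% Tween-20. ClpP 10 microg/mL final; 20 min RT; delta FRET normalized to ADEP and DMSO controls.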
Large screens that a line does not name were inactive. Unless noted, calls follow the shape of the dose curve; as a rule, active = well fitted curve in the direction sought with a large enough effect; inconclusive = small, poorly fitted or top-dose-only effect, or another doubt; inactive = no such curve, though single readings can be large; an effect the other way counts as inactive or inconclusive.

COCCn1c(=O)[nH]c2cc(C(=O)NCc3ccccc3)ccc2c1=O	ClpP mod 14µM (no result: N370S GC mod)
COc1cc2[nH]c3c(=O)n(CCN(C(C)C)C(C)C)cnc3c2cc1OC	Integrin act MD inconclusive, ClpP mod 28µM
O=C(CN1CCOCC1)NCc1cc([N+](=O)[O-])ccc1O	Integrin act MD 13µM (no result: CBFb RUNX1 block)
CC[C@H](C)[C@H](N)C(=O)N[C@@H](CCCNC(=N)N)C(=O)N[C@@H](CCC(N)=O)C(=O)NCC(=O)N1CCC[C@H]1C(=O)N[C@@H](CCCCN)C(=O)N[C@@H](CCC(=O)O)C(=O)N1CCC[C@H]1C(=O)N[C@@H](Cc1ccccc1)C(=O)N[C@@H](CCCNC(=N)N)C(=O)N[C@@H](CC(=O)O)C(=O)N[C@@H](Cc1ccc(O)cc1)C(=O)N[C@H](C(=O)N[C@@H](CC(=O)O)C(=O)N[C@@H](CCCNC(=N)N)C(=O)N[C@@H](Cc1ccccc1)C(=O)N[C@@H](Cc1ccc(O)cc1)C(=O)N[C@@H](CCCCN)C(=O)N[C@H](C(=O)N[C@@H](CC(C)C)C(=O)O)[C@@H](C)O)C(C)C	none (no result: Integrin act MD, ClpP mod)
c1ccc(CN2CCN(c3nc(N4CCOCC4)c4ccccc4n3)CC2)cc1	none (no result: Anesthetic bind, CBFb RUNX1 block, N370S GC mod)
Cc1ccc(-c2nc3ccccn3c2NCc2ccc3c(c2)OCO3)cc1	CBFb RUNX1 block inconclusive, ClpP mod 32µM
Nc1c2c(nc3ccn(-c4ccccc4)c(=O)c13)CCCCC2	ClpP mod 28µM
CCNC(=O)N1c2ccc(OC)cc2C(C)=CC1(C)C	ClpP mod 32µM
N#Cc1c(/N=C/c2ccc(-c3ccccc3C(=O)O)o2)sc2c1CCCC2	none (no result: CBFb RUNX1 block)
c1ccc2c3c(cc(N4CCOCC4)c2c1)OC1(N2CCOCC2)CCCCC1O3 (stereo not drawn)	ClpP mod 32µM
CN(c1ccc(/C=C/c2ccccc2)cc1)P1(=O)NCCCO1 (stereo not drawn)	none (no result: Anesthetic bind, CBFb RUNX1 block, N370S GC mod, Integrin act MD)
Cc1nc2ccc(NC(=O)N3CCCCC3)cc2nc1C	ClpP mod 14µM
O=C(c1ccc(C(F)(F)F)cc1)N(Cc1cc2ccc(F)cc2nc1N1CCOCC1)C1CC1	none (no result: Anesthetic bind, CBFb RUNX1 block, N370S GC mod, Integrin act MD, ClpP mod)
CC(C)(C)c1ccc(C(=O)N2CCC3(CC2)CC3C(=O)NCCc2ccccn2)cc1 (stereo not drawn)	none (no result: Anesthetic bind, CBFb RUNX1 block, N370S GC mod, Integrin act MD, ClpP mod)
c1ccc(C2Nc3ccccc3-c3nc4ccccc4n32)cc1 (stereo not drawn)	N370S GC mod inconclusive
CSc1nc(NCc2ccccc2)c2c3c(sc2n1)CN(C)CC3	ClpP mod 14µM
Cc1ccc(C(=O)NC2=NC(c3ccc(C)cc3)CC(=O)N2)cc1 (stereo not drawn)	none (no result: CBFb RUNX1 block, N370S GC mod, Integrin act MD)
C=C(C)c1cccc(C(C)(C)NC(=O)Nc2ccc(C(N)=O)cc2)c1	none (no result: ClpP mod)
COc1cc(/C=C/C(=O)Nc2ccc(C)cc2)cc(OC)c1OC	none
CN1CCc2c(sc3nc(SCC(N)=O)n(-c4ccccc4)c(=O)c23)C1	ClpP mod 28µM
CCCCc1cc(=O)oc2c(C)c(OCC(=O)N3CCCC3)ccc12	ClpP mod 13µM (no result: CBFb RUNX1 block)
Cc1ccc(C(=O)Nc2ccc3oc(-c4cccnc4)nc3c2)c(Cl)c1	ClpP mod inconclusive (no result: CBFb RUNX1 block, N370S GC mod, Integrin act MD)
C/C=C(\NNC(C)=O)c1ccc(O)cc1	none (no result: Anesthetic bind, CBFb RUNX1 block, N370S GC mod, Integrin act MD)
CSc1ccc(-c2nc(CSCC(=O)NCCCN3CCOCC3)c(C)o2)cc1	ClpP mod 35µM
COc1ccccc1C(=O)NC1=NC(c2ccc(Br)cc2)CC(=O)N1 (stereo not drawn)	Anesthetic bind inconclusive, ClpP mod 32µM (no result: CBFb RUNX1 block, N370S GC mod, Integrin act MD)
Cc1cccc(N(CC(O)Cn2c3ccccc3c3ccccc32)S(=O)(=O)c2ccc(F)cc2)c1 (stereo not drawn)	ClpP mod 32µM (no result: CBFb RUNX1 block, N370S GC mod, Integrin act MD)
CCCC(=O)NCCc1cc2cc(C)c(C)cc2[nH]c1=O	ClpP mod 25µM
c1coc(C2Nc3ccccc3-c3nc4ccccc4n32)c1 (stereo not drawn)	ClpP mod 2.8µM
COCCNC(=O)c1ccc2c(=O)n(CCOC)c(=O)[nH]c2c1	N370S GC mod inconclusive, ClpP mod 25µM
CC(=O)N1c2c(cc(Br)cc2S(=O)(=O)NCC2COc3ccccc3O2)CC1C (stereo not drawn)	GRP78 ERSR act 40µM
CC(C)c1c(C(=O)NC(c2cccnc2)C(F)(F)F)cnn1-c1nccc(-c2cccs2)n1 (stereo not drawn)	none (no result: Anesthetic bind, CBFb RUNX1 block, N370S GC mod, Integrin act MD, ClpP mod)
C[C@@H]1[C@H](c2ccccc2)OCCS(=O)(=O)N1Cc1cccc(C(F)(F)F)c1	none (no result: Anesthetic bind, CBFb RUNX1 block, N370S GC mod, Integrin act MD)
CSc1cccc(NC(=O)c2cc(S(=O)(=O)N3CCCCC3)c[nH]2)c1	none (no result: CBFb RUNX1 block)
O=C(O)c1ccccc1C1=Nc2ccc(O)cc2Oc2cc(O)ccc21	ClpP mod 14µM
CCOC(=O)c1ccc(-c2ccc(/C=N/NC(=O)CN(c3ccccc3Br)S(C)(=O)=O)o2)cc1	ClpP mod 18µM
COc1cccc(C(=O)NC(C)c2nnc3n2CCN(CC=C(C)C)CC3)c1 (stereo not drawn)	none (no result: Anesthetic bind, CBFb RUNX1 block, N370S GC mod, Integrin act MD, ClpP mod)
O=C(O)c1c2c(nc3ccccc13)CCCCC2	none
COc1ccc(OC)c(C2=Nn3c(nnc3-c3ccccc3O)SC2)c1	none (no result: Integrin act MD, GRP78 ERSR act, ClpP mod)
O=C(c1cccnc1)C1CCCN(Cc2ccc3c(c2)CN(C(=O)c2cn4ccccc4n2)CCO3)C1 (stereo not drawn)	none (no result: Anesthetic bind, CBFb RUNX1 block, N370S GC mod, Integrin act MD, ClpP mod)
C=C1C=C(C(F)F)n2ncc(C(=O)NCc3ccc(Cl)cc3Cl)c2N1	none (no result: Anesthetic bind, CBFb RUNX1 block, N370S GC mod, Integrin act MD)
Cc1ccc(C)c(Oc2cc(F)nc(N)n2)c1	ClpP mod 18µM (no result: CBFb RUNX1 block)
O=C(c1cccnc1)C1CCCN(Cc2ccc3c(c2)CN(C(=O)c2cnccn2)CCO3)C1 (stereo not drawn)	none (no result: Anesthetic bind, CBFb RUNX1 block, N370S GC mod, Integrin act MD, ClpP mod)
CCn1nnnc1Sc1nc(C)nc2scc(-c3ccccc3)c12	none (no result: Anesthetic bind, CBFb RUNX1 block, N370S GC mod, Integrin act MD)
COc1ccc(NC(=O)N2c3ccccc3C(C)=CC2(C)C)cc1	none (no result: ClpP mod)
Cc1nc(CN2CCN(C(=O)CC3(c4ccccc4Cl)CC(=O)N(C)C3=O)CC2)cs1 (stereo not drawn)	none (no result: Anesthetic bind, CBFb RUNX1 block, N370S GC mod, Integrin act MD, ClpP mod)
CC(C)c1nc2sc3c(=O)n(N)cnc3c2c2c1COC(C)(C)C2	ClpP mod 16µM
